# Data reported in PubChem BioAssay.
# Activity calls are given as the source filed them. Unless noted, the rule behind the calls is not given here.
# Columns and labels:
# [1] = compound effects on lung adenocarcinoma cell viability – A549, calcein-AM fluorescence, 48 h, basal, profiling panel (AID 1162); details: higher = more signal; note: test concentration not given here
# [2] = compound effects on differentiated 3T3-L1 adipocyte viability – cell-based, 3T3-L1 adipocytes, calcein-AM fluorescence, 48 h, basal, profiling panel (AID 1163); details: 3T3-L1 adipocytes viability, higher = more signal; note: test concentration not given here
# [3] = compound effects on hepatocellular carcinoma cell viability – HepG2, calcein-AM fluorescence, 48 h, basal, profiling panel (AID 1164); details: higher = more signal; note: test concentration not given here
# [4] = compound effects on multiple myeloma cell viability – MM1S, calcein-AM fluorescence, 48 h, basal, profiling panel (AID 1165); details: higher = more signal;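 note: viability of MM1S multiple myeloma cells under basal unstimulated conditions; test concentration not given here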
# [5] = calcein-AM signal in unstimulated myeloma cells – cell-based, calcein-AM fluorescence, 48 h, PK04 Diversity Set, profiling panel (AID 1166); details: RPMI8226 myeloma viability, higher = more signal;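 note: cells grown under basal conditions without added stimulus; test concentration not given here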
# [6] = JC-1 mitochondrial signal, unstimulated HepG2 cells – cell-based, JC-1 fluorescence, 24 h, 100 nL compound, profiling panel (AID 1167); details: HepG2 mitochondrial potential, higher = more signal; note: test concentration not given here
# [7] = JC-1 mitochondrial signal, unstimulated adipocytes – cell-based, JC-1 fluorescence, 3T3-L1 adipocytes, 24 h, 100 nL compound, profiling panel (AID 1168); details: JC-1 mitochondrial fluorescence, higher = more signal, called active from +8 up or from −8 down; note: test concentration not given here
# [8] = JC-1 mitochondrial signal, unstimulated myeloma cells – cell-based, JC-1 fluorescence, RPMI8226, 24 h, 100 nL compound, profiling panel (AID 1169); details: JC-1 mitochondrial potential fluorescence, higher = more signal; note: test concentration not given here
# [9] = JC-1 mitochondrial signal, unstimulated MM1S myeloma – cell-based, JC-1 fluorescence, 24 h, 100 nL compound, profiling panel (AID 1170); details: MM1S mitochondrial potential, higher = more signal; note: test concentration not given here
# [10] = resazurin metabolic signal in A549 cells – cell-based, resazurin fluorescence, 24 h, PK04 Diversity Set, profiling panel (AID 1171); details: A549 viability, higher = more signal, called active from +8 up or from −8 down; note: test concentration not given here
# [11] = resazurin metabolic signal in HepG2 cells – cell-based, resazurin fluorescence, 24 h, PK04 Diversity Set, profiling panel (AID 1172); details: HepG2 viability, higher = more signal; note: test concentration not given here
# [12] = budding yeast growth changes without added modifier – OD600, strain BY4716, 24 h, basal condition, primary screen (AID 1173); details: S. cerevisiae BY4716 growth, OD600, 24 h; higher = more signal, called active from +8 up or from −8 down
# [13] = viability profiling in MM1S myeloma cells – cell-based, resazurin fluorescence, basal, 24 h, PK04 Diversity Set, profiling panel (AID 1174); details: higher = more signal, called active from +8 up or from −8 down; note: test concentration not given here
# [14] = target: Dihydroorotate dehydrogenase (quinone), mitochondrial (Plasmodium falciparum (isolate 3D7)) (UniProt Q08210); assay: inhibition of P. falciparum DHODH – biochemical, C-terminal His tag, absorbance 600 nm, primary screen (AID 1175); details: PfDHODH enzyme, DCIP absorbance 600 nm; higher = more signal, called active from +8 up or from −8 down;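 note: recombinant parasite enzyme with a five histidine tag at its C terminus; test concentration not given here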
# [15] = inhibition of PAO1 biofilm formation – strain PAO1, LB-PBS medium, absorbance 600 nm, primary screen (AID 1176); note: test concentration not given here; details: P. aeruginosa PAO1 growth/biofilm, A600, 12 h; higher = more signal
# [16] = growth modulation of vineyard yeast isolate – strain RM11-1a, OD600, basal, 24 h, primary screen (AID 1177);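 note: cultures grown under basal conditions with no added stressor; test concentration not given here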; details: S. cerevisiae RM11-1a growth, OD600, 24 h; higher = more signal, called active from +8 up or from −8 down
# [17] = growth of efflux-deficient E. coli DRC39 – strain DRC39, OD650, 24 h, E. coli filamentation inducers, primary screen (AID 1178);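 note: growth measured as culture turbidity by optical density at 650 nm; test concentration not given here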; details: E. coli DRC39 acrAB, higher = more signal, called active from +8 up or from −8 down
# [18] = growth of efflux-deficient E. coli DRC39 – strain DRC39, OD650, 48 h, E. coli filamentation inducers, primary screen (AID 1179);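 note: screen aims at cell division blockers that make cells filament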; details: E. coli DRC39 delta-acrAB growth, higher = more signal, called active from +8 up or from −8 down
# [19] = viability profiling in RPMI8226 myeloma cells – cell-based, resazurin fluorescence, basal, 24 h, PK04 Diversity Set, profiling panel (AID 1180); details: higher = more signal;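 note: RPMI8826 multiple myeloma cell line at 5000 cells per well; test concentration not given here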
# [20] = target: E3 ubiquitin-protein ligase XIAP (Homo sapiens) (UniProt P98170); assay: small molecules binding XIAP protein – biophysical, small-molecule microarray, fluorescence 635 nm, primary screen (AID 1181); details: higher = more signal;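 note: score merges 667 nm emission and signal to noise over triplicate slides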
# Sequence of E3 ubiquitin-protein ligase XIAP (Homo sapiens) (P98170 whole entry, looked up): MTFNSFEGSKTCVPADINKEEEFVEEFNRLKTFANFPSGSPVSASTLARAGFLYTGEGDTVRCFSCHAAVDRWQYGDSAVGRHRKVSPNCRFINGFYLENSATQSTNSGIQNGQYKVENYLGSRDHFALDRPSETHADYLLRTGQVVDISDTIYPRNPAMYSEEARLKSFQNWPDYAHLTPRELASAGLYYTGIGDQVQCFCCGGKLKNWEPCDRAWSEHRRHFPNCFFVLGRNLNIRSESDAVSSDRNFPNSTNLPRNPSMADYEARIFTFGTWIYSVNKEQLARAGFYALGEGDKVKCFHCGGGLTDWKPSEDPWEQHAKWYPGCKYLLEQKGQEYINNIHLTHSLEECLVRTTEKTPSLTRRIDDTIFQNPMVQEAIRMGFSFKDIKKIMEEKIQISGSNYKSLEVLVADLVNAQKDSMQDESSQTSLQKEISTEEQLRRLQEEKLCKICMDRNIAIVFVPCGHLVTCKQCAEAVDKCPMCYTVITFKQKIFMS
# Sequence of Dihydroorotate dehydrogenase (quinone), mitochondrial (Plasmodium falciparum (isolate 3D7)) (Q08210 whole entry, looked up): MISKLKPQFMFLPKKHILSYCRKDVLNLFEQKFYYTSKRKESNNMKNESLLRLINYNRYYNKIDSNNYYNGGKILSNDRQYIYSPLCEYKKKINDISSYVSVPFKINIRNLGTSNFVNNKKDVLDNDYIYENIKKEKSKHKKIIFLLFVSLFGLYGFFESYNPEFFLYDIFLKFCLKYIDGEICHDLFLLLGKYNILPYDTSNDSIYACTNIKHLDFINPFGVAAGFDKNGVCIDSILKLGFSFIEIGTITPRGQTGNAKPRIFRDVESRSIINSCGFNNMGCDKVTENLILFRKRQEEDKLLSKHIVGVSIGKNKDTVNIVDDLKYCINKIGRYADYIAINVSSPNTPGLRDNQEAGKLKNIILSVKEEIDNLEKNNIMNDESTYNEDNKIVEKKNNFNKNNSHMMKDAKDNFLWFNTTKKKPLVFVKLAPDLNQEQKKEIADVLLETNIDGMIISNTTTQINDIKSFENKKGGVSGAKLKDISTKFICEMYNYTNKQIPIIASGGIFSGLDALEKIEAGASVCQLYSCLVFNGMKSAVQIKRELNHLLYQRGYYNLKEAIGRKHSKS
SMILES,z-score [1],z-score [2],z-score [3],z-score [4],z-score [5],z-score [6],z-score [7],z-score [8],z-score [9],z-score [10],z-score [11],z-score [12],z-score [13],composite z-score [14],z-score [15],z-score [16],z-score [17],z-score [18],z-score [19],composite z-score [20]
CN(C)CCCN1C(=O)[C@@]2(c3ccc([N+](=O)[O-])cc3)CC(=O)N(C3CCCCC3)[C@@H]2c2ccc(CO)cc21,-0.397,0.962,-0.816,-0.0337,0.505,0.446,-0.274 (inactive),0.764,-0.725,0.572 (inactive),1.57,-1.28 (inactive),1.11 (inactive),-3.88 (inactive),-0.6 (inactive),-1.45 (inactive),0.244 (inactive),0.876 (inactive),1.12,-0.0374
COC(=O)[C@@]1(Cc2ccccc2)[C@H]2c3cc(C(=O)N(C)C)n(Cc4cc(F)c(F)c(F)c4)c3C[C@H]2CN1C(=O)c1ccccc1,-0.749,0.135,0.545,-2.11,-4.67,0.891,-1.35 (inactive),-0.368,-0.951,-0.0085 (inactive),0.0126,0.989 (inactive),-0.402 (inactive),-0.258 (inactive),-0.0019 (inactive),0.968 (inactive),0.194 (inactive),0.322 (inactive),-0.963,0.272
COC(=O)[C@@]1(Cc2ccc(F)cc2)[C@H]2c3cc(C(=O)N4CCCC4)n(Cc4ccc(Cl)c(C(F)(F)F)c4)c3C[C@H]2CN1C(=O)c1ccccc1,-0.463,-0.286,-0.452,-0.604,-2.4,1.09,-1.33 (inactive),-0.673,-1.96,-1.53 (inactive),-1.03,1.55 (inactive),-2.02 (inactive),0.0979 (inactive),0.84 (inactive),0.78 (inactive),-0.178 (inactive),0.272 (inactive),-3.32,0.553
COc1ccc(CCNC(=O)[C@@]2(C)c3ccccc3C(=O)N(Cc3ccccc3)[C@H]2c2ccc(CO)cc2)cc1,-0.973,0.456,-0.833,-0.886,-2.55,1.05,-0.965 (inactive),-0.0556,-0.986,2.17 (inactive),0.976,-1.12 (inactive),0.617 (inactive),-0.984 (inactive),0.938 (inactive),-0.803 (inactive),0.605 (inactive),0.535 (inactive),1.43,-0.138
CO[C@H]1O[C@H](CO)[C@@H](OC(=O)Nc2ccc3c(c2)OCO3)[C@H](OC(=O)Nc2ccc3c(c2)OCO3)[C@H]1OC(=O)Nc1ccc2c(c1)OCO2,-0.689,-0.121,-1.09,-1.57,-0.566,0.328,0.374 (inactive),0.0119,0.961,0.38 (inactive),-0.159,1.66 (inactive),-0.798 (inactive),-0.145 (inactive),2.5 (inactive),2.54 (inactive),1.73 (inactive),-0.273 (inactive),-0.511,0.463
CC(C)OC(=O)C1=CCC(c2cccc(Cl)c2)O1 (stereo not given),-1.14,0.102,-0.582,-1.57,-1.58,-0.231,-0.076 (inactive),0.923,-1.99,1.09 (inactive),0.195,-5.96 (inactive),0.242 (inactive),-0.582 (inactive),0.905 (inactive),-2.25 (inactive),-0.138 (inactive),0.143 (inactive),-0.501,-0.197
O=C1C2C=CC(C(O)c3ccc(-c4ccccc4)s3)N(Nc3ccccc3F)C2C(=O)N1c1ccccc1 (stereo not given),-1.07,-0.0797,-0.297,-0.0003,-1.3,-2.29,-1.57 (inactive),-0.35,-0.0666,-1.7 (inactive),-1.5,0.025 (inactive),-1.38 (inactive),0.853 (inactive),0.366 (inactive),1.19 (inactive),-0.516 (inactive),-0.795 (inactive),-1.6,0.0101
O=P(NCC1(CC2(c3ccccc3)CO2)CC1)(c1ccccc1)c1ccccc1 (stereo not given),-1.08,-0.933,0.676,0.116,0.0906,-0.187,0.48 (inactive),0.125,-0.792,0.316 (inactive),-0.293,1.19 (inactive),-0.242 (inactive),-0.402 (inactive),0.191 (inactive),2.7 (inactive),-0.191 (inactive),-0.0173 (inactive),0.0301,-0.102
C=CCNC(=O)[C@H]1[C@@H]2C(=O)O[C@@H](c3ccccc3)[C@@H](c3ccccc3)N2[C@@H](c2ccc(OCCO)cc2)[C@]12C(=O)N(C(=O)OCCOC)c1ccc(C#CC3(O)CCCCCC3)cc12,1.13,1.61,0.388,-0.963,-2.4,-0.898,1.71 (inactive),-0.774,-0.988,0.454 (inactive),-0.162,1.33 (inactive),-0.421 (inactive),-1.08 (inactive),1.79 (inactive),2.43 (inactive),-0.129 (inactive),1.16 (inactive),0.393,-0.0999
Cc1cc(C)c(C(O)C2C=CC3C(=O)NC(=O)C3N2Nc2ccccn2)c(C)c1 (stereo not given),-0.948,-0.397,0.359,0.22,0.066,-0.767,-0.363 (inactive),-0.188,-0.0615,-0.875 (inactive),-1.25,0.705 (inactive),-1.78 (inactive),1.41 (inactive),0.9 (inactive),0.276 (inactive),-0.579 (inactive),-0.342 (inactive),-0.68,0.203
CC(C)C(CO)N1C(=O)[C@@H]2[C@H]3C(=O)OCC=C[C@H]3OC23C=CCN(c2ccc4ccccc4c2)C(=O)[C@@H]13 (stereo not given in full),-0.339,0.126,0.21,0.88,-1.02,-0.124,0.106 (inactive),-0.651,1.1,0.156 (inactive),-0.128,0.485 (inactive),0.112 (inactive),0.958 (inactive),-0.497 (inactive),1.24 (inactive),0.483 (inactive),0.347 (inactive),0.133,-0.0476
C=CCOC(=O)[C@H]1[C@@H]2C(=O)O[C@@H](c3ccccc3)[C@@H](c3ccccc3)N2[C@@H](c2ccc(OCCOC(=O)[C@@H]3C[C@@H]4C(=O)NCC(=O)N4[C@@H]3c3ccc(O)cc3)cc2)[C@]12C(=O)Nc1ccc(I)cc12,-0.566,-0.907,-0.368,-0.0033,0.169,-1.55,0.459 (inactive),-0.688,-1.1,-0.148 (inactive),-0.247,0.528 (inactive),-0.897 (inactive),0.31 (inactive),2.27 (inactive),0.305 (inactive),-0.641 (inactive),-0.51 (inactive),-0.433,-0.0066
C=C(C(=O)CC[C@H](OC(=O)c1cccnc1)c1ccccc1OCCO)C(C)C,0.219,-0.602,-0.967,-2.21,-1.69,-1.45,0.31 (inactive),-0.742,-0.477,0.626 (inactive),0.3,-0.993 (inactive),-1.5 (inactive),-0.429 (inactive),0.686 (inactive),-0.237 (inactive),0.283 (inactive),0.237 (inactive),-2.14,-0.0994
COc1ccc(C#Cc2ccc3c(c2)[C@]2(C(=O)N3)[C@H](C(=O)N3CCc4cc(OC)c(OC)cc4C3)[C@H]3C(=O)O[C@H](c4ccccc4)[C@H](c4ccccc4)N3[C@@H]2c2ccc(OCCO)cc2)cc1,1.04,0.386,0.515,-0.73,0.223,-0.233,2.37 (inactive),-0.513,-1.5,0.185 (inactive),0.0594,2.37 (inactive),-0.0819 (inactive),-1.04 (inactive),1.66 (inactive),4.19 (inactive),0.452 (inactive),0.593 (inactive),1.5,-0.209
C=CCC(OC(C)=O)[C@@H]1[C@@H](N(Cc2ccc(-c3cccc(C(F)(F)F)c3)o2)C(=O)Cc2ccc(OC)cc2)c2cc(OCCCO)ccc2N1C(=O)Cc1ccc(OC)cc1 (stereo not given in full),1.92,1.38,0.641,0.018,-1.02,2.08,-0.709 (inactive),-0.804,-0.757,0.139 (inactive),-0.0596,-1.2 (inactive),1.08 (inactive),-1.49 (inactive),0.125 (inactive),-1.08 (inactive),1.49 (inactive),0.814 (inactive),0.695,-0.0879
CCOC(=O)C1=CC[C@@H](c2cccc(Cl)c2)N(S(=O)(=O)c2ccc(C)cc2)[C@H]1c1ccc(C#N)cc1,0.384,-1.03,-0.474,-0.692,-0.704,1.38,0.0503 (inactive),-0.62,-1.29,1.27 (inactive),0.697,2.09 (inactive),-0.39 (inactive),0.21 (inactive),1.68 (inactive),0.834 (inactive),-0.905 (inactive),-0.314 (inactive),-1.42,-0.38
COc1ccc(C#Cc2ccc3c(c2)[C@]2(C(=O)N3)[C@H](c3ccc(OCCO)cc3)N3[C@H](c4ccccc4)[C@H](c4ccccc4)OC(=O)[C@H]3[C@@H]2C(=O)Nc2nc3ccccc3s2)cc1,1.47,0.292,0.891,-1.69,-1.37,-2.95,6.28 (inactive),-1.3,-1.71,-1.23 (inactive),0.534,0.436 (inactive),0.217 (inactive),-3.02 (inactive),3.64 (inactive),1.55 (inactive),0.528 (inactive),1.25 (inactive),0.174,0.75
C=C(COC)C(=O)CC[C@H](OC(=O)c1cccnc1)c1ccccc1OCCO,-0.414,-0.751,-1.24,-3.3,-3.76,-0.952,0.0833 (inactive),-0.706,-2.25,0.138 (inactive),-0.577,-0.332 (inactive),-3.06 (inactive),-0.414 (inactive),1.45 (inactive),-0.511 (inactive),-0.438 (inactive),-0.285 (inactive),-2.92,-0.0143
